PubChem BioAssay AID463173 (ICCB-Longwood Screening Facility, Harvard Medical School, 2010)
The campaign covered roughly 52,000 compounds. About 4,300 (8.3%) were called active. Rule as the data show it: active = survival mostly below about 52% (no sharp cut-off); inactive = mostly above about 56%. The sample as a whole holds a higher share of actives than the screen did.

test system: DeltatarO mutant; assay: growth inhibition of S. aureus wild type versus tarO mutant, primary screen, teichoic acid synthesis inhibitors, RN4220, OD600 (AID 463173); conditions: OD600, 18 h, hits give low values, screened at 18.75 µg/mL (by protocol)

Row | Compound | survival
1 | Cc1ccc2oc(-c3ccc(C)c(NC(=O)c4ccc5c(c4)OCCO5)c3)nc2c1 | 48% (inactive)
2 | CCCCNC(=O)c1ccc2c(=O)n(Cc3ccc(OC)cc3)c(=O)[nH]c2c1 | 68% (inactive)
3 | COc1ccc(Cn2c(SCc3ccc(C(=O)NCc4ccc(C)cc4)cc3)nc3cccnc32)cc1 | 58% (inactive)
4 | CC(C)Nc1ccc(-c2nc(-c3ccncc3)no2)cc1[N+](=O)[O-] | 79% (inactive)
5 | Cc1ccccc1CNc1nc(N(C)C)nc2c1cnn2C | 72% (inactive)
6 | Cc1ccc(C(=O)CC2(O)C(=O)N(CCc3ccccc3)c3ccc(Cl)cc32)cc1 (centres undefined) | 17% (active)
7 | COc1ccc(NC(=O)c2ccc(-c3cccc(Cl)c3C)o2)cc1 | 16% (active)
8 | O=C(CCSCCc1ccccn1)Nc1ccc(Cl)cc1 | 47% (active)
9 | CCN(C(=O)Cn1c(=O)n(CCCS(=O)(=O)C2CCCCC2)c(=O)c2ccccc21)c1cccc(C)c1 | 87% (inactive)
10 | O=C(c1ccccc1Cl)N(Cc1ccco1)Cc1ccco1 | 60% (inactive)
11 | Cc1cc2nc(-c3ccc(OCc4ccccc4F)cc3)cc(C(F)(F)F)n2n1 | 45% (active)
12 | CCOc1ccccc1C(=O)NCC(c1ccc(N(C)C)cc1)N1CCc2ccccc21 (centres undefined) | 102% (inactive)
13 | Cc1ccc(Cl)cc1NC(=O)c1sc2nc(C)c(C)c(C)c2c1N | 75% (inactive)
14 | COc1ccc(OCCCn2c(C3CC(=O)N(c4ccc(F)cc4)C3)nc3ccccc32)cc1 (centres undefined) | 66% (inactive)
15 | COc1ccc(C(=O)Nc2ccc(-c3nc4ncccc4o3)cc2C)cc1Br | 37% (active)
16 | CC(=O)c1cccc(NC(=O)c2nc(-c3ccccc3)n(-c3ccccc3)n2)c1 | 56% (inactive)
17 | Cc1ccc(-c2nn(-c3ccc(F)cc3)c3c2cnc2cc(F)c(F)cc23)cc1 | 82% (inactive)
18 | O=C(NCC1CCCO1)C1CC(c2ccccc2O)=NO1 (centres undefined) | 91% (inactive)
19 | COc1ccc(CCn2c3c(c(=O)[nH]c2=O)C(NC(=O)c2ccccc2)(C(F)(F)F)C(=O)N3)cc1OC (centres undefined) | 58% (inactive)
20 | CN(CC(=O)Nc1cccc(C(F)(F)F)c1)S(=O)(=O)c1ccc2[nH]c3c(c2c1)CCCC3 | 94% (inactive)
21 | Cc1cccc(OCc2nc(CC(=O)Nc3ccc(C)c(C)c3)cs2)c1 | 85% (inactive)
22 | Cc1nn(Cc2ccc(F)cc2)c(C)c1NC(=O)c1noc2c1CCc1ccccc1-2 | 63% (inactive)

Row | Compound | survival
23 | COc1ccc(CNC(=O)c2ccc3c(Cl)c4c(nc3c2)CCCC4)c(OC)c1 | 92% (inactive)
24 | COc1ccc(Cn2ccn(CC(=O)Nc3cc(C)ccc3C)c(=O)c2=O)cc1 | 47% (active)
25 | CCCCN(C)c1nc2c(S(=O)(=O)c3ccc(CC)cc3)nnn2c2ccc(Cl)cc12 | 76% (inactive)
26 | COc1ccc(NC(=O)c2c(NC(=O)c3ccncc3)sc3c2CCC(C(C)(C)C)C3)cc1 (centres undefined) | 41% (active)
27 | Cc1ccc2nc(NC(=O)c3ccc(S(=O)(=O)N4CCCc5ccccc54)cc3)sc2c1 | 144% (inactive)
28 | O=C(COCc1cc(-c2ccc(F)cc2)on1)Nc1cccc(Cl)c1Cl | 46% (active)
29 | CCOc1ccc(NC(=O)C2CC(=O)NC(=Nc3ccc(Cl)c(Cl)c3)S2)cc1 (centres undefined) | 72% (inactive)
30 | CCOC(=O)c1cc(-c2ccc(F)cc2)n(CC(=O)NCc2ccc(OC)cc2)c1C | 75% (inactive)
31 | CCSc1nnc2c(n1)OC(c1ccc(C)cc1)N(C(C)=O)c1ccccc1-2 (centres undefined) | 55% (inactive)
32 | CC(C)c1ccc(NS(=O)(=O)c2ccc3nc(-c4ccccc4)[nH]c3c2)cc1 | 67% (inactive)
33 | CCOc1ccc2c(c1)c(=O)c(C(=O)c1ccccc1)cn2Cc1ccccc1 | 87% (inactive)
34 | CCOc1cc(C(=O)Nc2ccc3oc(-c4ccc(F)cc4Cl)nc3c2)cc(OCC)c1OCC | 64% (inactive)
35 | COc1ccc(CCN2C(=O)c3[nH]nc(-c4ccccc4O)c3C2c2cccc(OC)c2)cc1 (centres undefined) | 66% (inactive)
36 | Cc1ccccc1NC(=O)CN(c1ccc(Cl)cc1Cl)S(=O)(=O)c1ccccc1 | 44% (inactive)
37 | Cc1ccc(-n2c3nc(=O)[nH]c(=O)c-3cc3c(C)nn(-c4ccccc4)c32)cc1Cl | 85% (inactive)
38 | Cc1ccc(N2C(=O)CSC23C(=O)N(CC(=O)NC2CCCCC2)c2ccccc23)cc1C (centres undefined) | 94% (inactive)
39 | O=C(Nc1nc2ccc(F)cc2s1)c1nc(S(=O)(=O)Cc2ccccc2F)ncc1Cl | 80% (inactive)
40 | Cc1ccc(C(=O)N2c3ccc(C)cc3C(C)(c3ccccc3)CC2(C)C)cc1 (centres undefined) | 4% (active)
41 | Cc1ccc(NC(=O)CSc2nnc(COc3ccc(Cl)cc3)o2)cc1 | 49% (inactive)
42 | CCOC(=O)CSc1nc2c(sc3ccccc32)c(=O)n1CCc1ccccc1 | 60% (inactive)
43 | Cc1ccc(CN2CCN(C3CCN(S(=O)(=O)N(C)C)CC3)C(=O)C2=O)cc1 | 82% (inactive)
44 | O=C1CC(c2c(Cl)cccc2Cl)c2c(ccc3ccccc23)N1 (centres undefined) | 73% (inactive)

Row | Compound | survival
45 | Cc1ccc(-c2noc(CNC(=O)COc3cc(C)c(Br)c(C)c3)n2)cc1 | 80% (inactive)
46 | O=c1cc2nc(-c3ccccc3)nc(SCc3cccc(Br)c3)n2[nH]1 | 98% (inactive)
47 | Cc1cc(N2CCCCC2)nc2ccc(NC(=O)/C=C/c3ccc(OCCC(C)C)cc3)cc12 | 56% (inactive)
48 | Cn1c(-n2cccc2)c(-c2c(-c3ccc(F)cc3)[nH]c3c2c(=O)[nH]c(=O)n3C)c(=O)[nH]c1=O | 55% (inactive)
49 | CCOC(=O)c1ccc(NC(=O)CCc2c(C)nc3cc(-c4ccc(OC)cc4OC)nn3c2C)cc1 | 62% (inactive)
50 | COc1ccc(C(=O)Nc2ccccc2C(=O)Nc2ccccn2)cc1 | 94% (inactive)
51 | Cc1cccc(-c2nc(CCNC(=O)c3ccc(Br)o3)cs2)c1 | 89% (inactive)
52 | Cc1ccc(NC(=O)C2CCCN(c3ncnc4c3nc3n4CCCCC3)C2)c(Br)c1 (centres undefined) | 87% (inactive)
53 | COc1cccc2cc(C(=O)N3CCCCC3)c(=O)oc12 | 85% (inactive)
54 | COc1cc(NC(=O)Cn2c(=O)oc3cc(S(=O)(=O)N4CCCCCC4)ccc32)cc(OC)c1 | 95% (inactive)
55 | COc1cccc(C(=O)Nc2nnc(S(=O)(=O)N3CCCC3)s2)c1 | 33% (active)
56 | O=C(Nc1sc2c(c1C(=O)Nc1cccc(Cl)c1)CCCC2)c1cccs1 | 159% (inactive)
57 | Cc1ccc2[nH]cc(C(c3ccccc3)c3cccs3)c2c1 (centres undefined) | 12% (active)
58 | Cc1ccc(S(=O)(=O)N2C(=O)CCC2C(=O)N2CCCC2)cc1 (centres undefined) | 97% (inactive)
59 | CC1(C)C(=O)N(CC(=O)Nc2cccc(F)c2)c2ccc(S(=O)(=O)N3CCCCC3)cc21 | 81% (inactive)
60 | Cc1ccc(NC(=O)Cn2c(=O)n(-c3ccccc3)c(=O)c3ccc(C(=O)NCc4ccc5c(c4)OCO5)cc32)cc1 | 114% (inactive)
61 | Cc1ccc(C)c(NS(=O)(=O)c2ccc3oc(=O)c4ncn(C)c4c3c2)c1 | 82% (inactive)
62 | CCOC(=O)C(=O)NCC(c1cccnc1)N1CCN(c2ccccc2)CC1 (centres undefined) | 65% (active)
63 | Cc1ccc(NC(=O)Cn2cc(S(=O)(=O)N3CCC(C)CC3)c3ccccc3c2=O)c(Br)c1 | 84% (inactive)
64 | CCOC(=O)c1cc(-c2ccccc2)n(CC(=O)NCc2ccccc2OC)c1C | 101% (inactive)
